Measured values: PubChem BioAssay (NCI)
This is part of a sample that, as a whole, favours compounds with a hit. Of some 83,000 tested, about 20% had one in any assay.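 Step 1: grow cells in 96-well plates. Step 2: add test compound at a single concentration. Step 3: incubate 48 h. Step 4: record percent growth.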 Values without a mark were called inactive. Activity calls are given as the source filed them.

Tested on: HCT-116 colon
Test: NCI-60 one-dose screen, 48 h (100 = growth as untreated, 0 = no growth, -100 = all killed)
Conditions: 10 µM unless noted
Procedure: Growth inhibition of the HCT-116 human tumor cell line is measured as a screen for anti-cancer activity. Cells are grown in 96 well plates and exposed to the test compound for 48 hours. Compounds are tested at a single concentration, which is 10^-5 M for most compounds. The reported endpoint is percent growth (GI% or GIPRCNT), where numbers from 0 - 100% represent growth inhibition, and numbers from -100% - 0 represent cell death. For example, a value of 40 represents 60% growth inhibition. A value of 0 means no net growth occurred over the course of the experiment. A value of -40 indicates 40% of cells at the beginning of the experiment died by the end of the experiment. A value of -100 means all cells are dead at the end of the experiment.
NCI-60 Human Tumor Cell Lines Screen was performed using the standard one-dose NCI protocol, which is described in more detail at https://dtp.cancer.gov/discovery_development/nci-60/default.htm.
Compounds with GIPRCNT values below 10 were considered active. Activity score was based on GIPRCNT using the following formula: […]
Score is 0 for GIPRCNT values of 100 or above, 50 for GIPRCNT values of 0, and 100 for GIPRCNT values of -100.

With `O=C(Nc1ccc(-c2nc(-c3cccc(OCCN4CCOCC4)c3)c(-c3ccnc(Br)c3)[nH]2)cc1)c1ccccc1` the growth was 10% (active).
`N/C(=N\c1nc2ccccc2s1)NC(=O)Nc1cccc2ccccc12` was tested, and the growth was 0.264% (active).
With `COc1ccc(C(=O)COC(=O)[C@H](C[Se][Se]C[C@H](NC(=O)c2ccc(Br)cc2F)C(=O)OCC(=O)c2ccc(OC)cc2)NC(=O)c2ccc(Br)cc2F)cc1` the growth was -69.1% (active).
`O=c1[nH]c2c(ccc3cnccc32)c2c1CCC2` was tested, and the growth was 4.41% (active).
With `NCCCNc1nc2ccccc2c2c(=O)c3cc(C(F)(F)F)ccc3sc12` the growth was -70.4% (active).
In the case of `O=C(Nc1ccc(Br)cc1F)c1cc(Br)ccc1O`, the growth is reported as 5.39% (active).
For `COc1cccc2c(=O)c3c(sc12)c(NCCCN)nc1ccccc13`, the growth was -73.9% (active).
In the case of `O=C(Cc1ccc(F)c(Cl)c1)Nc1cc(C2(C(F)(F)F)CC2)nn1CC1CCCCC1`, the growth is reported as 5.8% (active).
For `COC1=C(C)C(=O)c2c(c(CCCl)c3n2CCC3OC(C)=O)C1=O` (stereo not given), the growth was -19.7% (active).
In the case of `CN1CCN(c2ccc(-c3cnc4c(-c5csc6ccccc56)cnn4c3)cc2)CC1`, the growth is reported as -23.8% (active).
With `CN(C)CCS(=O)(=O)Nc1cc(-c2ccc3ncc(C#N)c(Nc4ccc(F)c(Cl)c4)c3c2)cnc1Cl` the growth was -51.6% (active).

Compared with `COc1ccc(NC2=C(Br)C(=O)C(C)=C(C)C2=O)cc1`, `COc1ccc2nc(NC(=O)c3cccnc3Nc3ccc(S(N)(=O)=O)cc3)sc2c1` is higher in growth: 14.1% for the first, 93.5% for the second.

Compared with `COc1c(N2CC3CCCN(C(C)=O)C3C2)c(F)cc2c(=O)c(C(=O)N[C@H]3C(O)[C@@H](O)C(CO)O[C@H]3O)cn(C3CC3)c12` (stereo not given in full), `O=C(O)c1cn(C2CC2)c2cc(N3CCN(C(=O)Nc4nc(-c5ccc(Cl)cc5)cs4)CC3)c(F)cc2c1=O` is lower in growth: 108% for the first, 14.8% for the second.

First: CN1C(=O)CNC(=O)[C@H](NC(=O)c2nc3ccccc3cc2O)CSSC[C@H]1C(=O)NCCc1nc2ccccc2cc1O
Second: Cc1c(C(=O)NCCCc2ccccc2)sc2ncc(-c3ccc(Br)cc3)n12
The growth of the first is lower: 80% for the first, 104% for the second.

Going from `CCCCCCNC(=O)Oc1ccc(/C(=C(\C)c2ccc(Cl)cc2)c2ccc(OCCN(CC)CC)cc2)cc1` to `CCCCNC(=O)Oc1ccc(/C(=C(\C)c2ccc(Cl)cc2)c2ccc(OCCN(CC)CC)cc2)cc1`, the growth rises from 29.6% to 51%.

Going from `N[C@@H](Cc1ccccc1)[C@@H](O)C(=O)NCc1ccc(F)cc1` to `O=c1ccc(N=Nc2ccccc2)ccc1Cl`, the growth falls from 96.1% to 13.7%.

First: Fc1cc(-c2nnc3n2NC(=Nc2ccc(Cl)cc2)CS3)c(Cl)cc1Cl
Second: Cc1ccc(-c2nc(SCC(=O)Nc3nc(-c4ccc(Cl)cc4)cs3)[nH]c(=O)c2C#N)cc1
The growth of the first is lower: 91.3% for the first, 91.6% for the second.

`CCOC(=O)C1=C(N)Oc2c(sc3c(C)cccc23)C1c1ccc(OC)cc1` (stereo not given) and `COc1ccc(S(=O)(=O)n2c3ccccc3n3ncc(-c4nnc(C)o4)c23)cc1` are the same in growth: 18.4% for the first, 18.4% for the second.

Going from `Cc1cc(O)c(C2=NN(c3ccc(S(N)(=O)=O)cc3)C(/C=C/c3ccccc3)C2)cc1Cl` (stereo not given) to `CCOC(=O)c1c2c(n(-c3ccc(C#N)cc3)c1-c1ccccc1)C=CCC2`, the growth rises from 10.6% to 66.2%.

Compared with `CCOC(=O)c1cn2ncnc(Oc3ccc(NC(=O)NCCN4CCOCC4)c(Cl)c3)c2c1C`, `CCCCCCNC(=O)Oc1ccc(/C(=C(\C)c2ccc(OC)cc2)c2ccc(OCCN3CCCCC3)cc2)cc1` is lower in growth: 94.7% for the first, 34.5% for the second.

First: c1ccc(Nc2cc(-c3cccnc3)[nH]n2)cc1
Second: COc1ccc(-c2conc2-c2ccccc2)cc1
The growth of the first is higher: 105% for the first, 12.3% for the second.

First: O=C(Cc1ccc2c(c1)OCCO2)Nc1nc2ccc(F)cc2s1
Second: N#Cc1c(-c2ccccc2)nc(SCC(=O)Nc2nc(-c3ccc(Cl)cc3)cs2)[nH]c1=O
The growth of the first is higher: 101% for the first, 81.8% for the second.

Compared with `CCCCCCCCCCCCCCCCCCOc1ccc(CC(=O)OCC[N+](C)(C)C)cc1`, `COc1cc(/C=C/c2ccccc2)cc(OC)c1` is lower in growth: 93% for the first, 92.4% for the second.

First: S=c1nc(-c2ccccc2)oc(=NC2CCCCC2)n1C1CCCCC1
Second: O=C1c2cccc3cccc(c23)C(=O)N1Nc1nc(NC2CCCCC2)nc(N2CCOCC2)n1
The growth of the first is lower: 18.5% for the first, 93.6% for the second.

First: O=C(CCN1C(=O)/C(=C/c2ccc(O)cc2)SC1=S)Nc1ccc(Cl)cc1
Second: COC(=O)/C=C1\S/C(=N\Nc2ccc([N+](=O)[O-])cc2[N+](=O)[O-])N(C2CCCCC2)C1=O
The growth of the first is higher: 92.2% for the first, 29.8% for the second.

`O=C(S)CNC(=O)c1ccccc1` was tested, and the growth was 87.6%.
